SMILES strings stand for the structures.

Chain of Torsin-1A-interacting protein 1 (Homo sapiens) (Q5JTV8 whole entry, looked up): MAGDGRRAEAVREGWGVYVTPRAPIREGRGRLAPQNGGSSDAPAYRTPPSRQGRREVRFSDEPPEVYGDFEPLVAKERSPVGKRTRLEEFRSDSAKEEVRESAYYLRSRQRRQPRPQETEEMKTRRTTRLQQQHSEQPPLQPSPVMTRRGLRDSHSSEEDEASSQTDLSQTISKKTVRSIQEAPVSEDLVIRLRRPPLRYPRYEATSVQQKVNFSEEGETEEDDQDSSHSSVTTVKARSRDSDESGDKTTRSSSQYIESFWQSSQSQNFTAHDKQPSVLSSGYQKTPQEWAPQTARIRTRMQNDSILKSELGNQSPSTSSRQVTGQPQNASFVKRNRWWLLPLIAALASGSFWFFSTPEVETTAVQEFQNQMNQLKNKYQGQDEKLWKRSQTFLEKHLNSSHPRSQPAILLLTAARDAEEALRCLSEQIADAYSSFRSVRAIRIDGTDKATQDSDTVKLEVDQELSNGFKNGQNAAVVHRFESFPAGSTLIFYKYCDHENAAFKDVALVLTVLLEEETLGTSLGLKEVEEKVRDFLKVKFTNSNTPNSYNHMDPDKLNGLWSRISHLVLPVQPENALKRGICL

The assay has as its target Torsin-1A-interacting protein 1 (Homo sapiens) (UniProt Q5JTV8). Briefly: compound microarray binding of lysate hLAP1 – cell lysate, small-molecule microarray, COS7 lysate, 635/667 nm fluorescence, primary screen (AID 1116). Conditions: 635 nm fluorescence, higher = more signal.
Compound `COCCOC(=O)N1C(=O)[C@@]2(c3cc(C#CC4(O)CCCCCC4)ccc31)[C@H](C(=O)N1CCCCCCC1)[C@H]1C(=O)O[C@H](c3ccccc3)[C@H](c3ccccc3)N1[C@@H]2c1ccc(O)cc1` displayed a composite z-score of 3.24.

As to `C=CCC(OC(C)=O)[C@@H]1[C@@H](N(Cc2cc3ccccc3o2)C(=O)Cc2ccc(F)cc2)c2cc(OCCCO)ccc2N1C(=O)c1ccc(-c2ccccc2)cc1` (some centres not stated), the composite z-score is -0.467.

With `O=C(CS)NCCCCCNC(=O)[C@H]1C[C@H]2C(=O)N[C@@H](Cc3ccccc3)C(=O)N2[C@H]1c1ccc(O)cc1`, the composite z-score was 0.792.

`CO[C@H]1COC(=O)CC=C[C@@H](C)COC(=O)[C@@H](C)NC(=O)CC=C[C@@H]1C` showed a composite z-score of -0.229.

As to `CCC(=O)[C@]12O[C@@]3([C@@H]4C(=O)OCC[C@@H]41)N(Cc1ccccc1)C(C)=C(C(=O)OC)[C@@H](c1ccccc1)N3C2=O`, the composite z-score is -0.398.

In turn, `C[C@]1(C(=O)NCCN2CCOCC2)c2ccccc2C(=O)N(Cc2ccccc2)[C@H]1c1ccc(CO)cc1` showed a composite z-score of -0.705.

In turn, `CC[C@H]1C2=C3C(CC[C@H]4C(OC)OC[C@](C)([C@@H]34)N(C(=O)OC(C)(C)C)C2)C(CO)C1CO` (some centres not stated) gave a composite z-score of 2.23.

`O=C1c2ccccc2[C@@]2(Cc3ccccc3N(CC(F)(F)F)C2=O)[C@H](c2ccc(CO)cc2)N1C1CCCCC1` came in with a composite z-score of 0.415.

In turn, `C=C(C(=O)CC[C@H](OC(=O)c1ccccc1-c1ccccc1C(=O)O)c1ccc(CO)o1)C(C)C` showed a composite z-score of 0.875.

`CC1=C([C@H](O)CCc2ccccc2)[C@H](CO)[C@@H]2C(=O)N(Cc3ccccc3)C(=O)[C@@H]2C1` displayed a composite z-score of 0.421.

`O=C1O[C@H](c2ccccc2)[C@H](c2ccccc2)N2[C@H]1[C@@H](C(=O)NC[C@H](O)c1ccccc1)[C@]1(C(=O)Nc3ccc(C#CC4=CCCCC4)cc31)[C@H]2c1ccc(OCCO)cc1` had a composite z-score of 0.6.

On to `COc1cc(Cc2cc3c(c(CCc4ccccc4)n2)[Si](C(C)C)(C(C)C)OC3)cc(OC)c1OC`, for which the composite z-score is -0.214.

Compound `CO[C@H]1O[C@H](CO)[C@@H](OC(=O)CCc2ccccc2)[C@@H]2OC(=O)[C@H](Cc3cccc(Br)c3)C/C=C/C[C@@H](Cc3cccc(Br)c3)C(=O)O[C@@H]12` came in with a composite z-score of -0.0066.

Regarding `Cc1ccc(S[C@]2(C(=O)NCCCN(C)C)CC(=O)N(C3CCCCC3)[C@@H]2c2ccc(CO)cc2I)cc1`, the composite z-score came to 0.123.

The compound `COC(=O)[C@@]1(Cc2ccccc2CN=[N+]=[N-])N=C(c2ccc(OCCCO)cc2)O[C@H]1c1ccccc1N=[N+]=[N-]` gave a composite z-score of 0.0753.

For `CO[C@@H]1COC(=O)[C@H](C)NC(=O)CC=C[C@@H](C)[C@H](OC)COC(=O)[C@H](C)NC(=O)CC=C[C@H]1C`, the composite z-score was 0.0309.

Consider `COCCOC(=O)N1C(=O)[C@@]2(c3cc(C#CCNC(N)=O)ccc31)[C@H](c1ccc(OCCO)cc1)N1[C@H](c3ccccc3)[C@H](c3ccccc3)OC(=O)[C@H]1[C@@H]2C(=O)Nc1nc2ccccc2s1`, for which the composite z-score was 0.114.

Regarding `C=CC[C@@]1(C(=O)N2CCOCC2)N=C(c2ccc(OCCCO)cc2)O[C@@H]1c1ccccc1`, the composite z-score was determined as 1.68.

With `COc1cc2c(cc1OC)CN(C(=O)[C@H]1[C@@H]3C(=O)O[C@@H](c4ccccc4)[C@@H](c4ccccc4)N3[C@@H](c3ccc(O)cc3)[C@]13C(=O)Nc1ccc(C#CC4(O)CCCCCC4)cc13)CC2`, the composite z-score worked out at 3.48.

As to `O=C/C=C/c1ccccc1Cl`, the composite z-score is -0.335.

As for `C=CCC(OC(C)=O)[C@@H]1[C@@H](N(Cc2cccc3ccccc23)C(=O)Cc2ccc(F)cc2)c2cc(OCCCO)ccc2N1C(=O)Cc1ccc2ccccc2c1` (some centres not stated), the composite z-score was -0.148.

Compound `CC(=O)NCCCC[C@@H]1NC(=O)[C@@H]2C[C@H](C(=O)NCCCCCNC(=O)CS)[C@H](c3ccc(O)cc3)N2C1=O` gave a composite z-score of 0.0502.

With `C[N+](C)(C)CCCCNC(=O)[C@@H]1C[C@@H]2C(=O)N3CCC[C@H]3C(=O)N2[C@@H]1c1cccc(OCCO)c1`, the composite z-score is 1.62.

`O=C(NCC(O)CO)[C@]1(Cc2ccccc2)N=C(c2ccc(OCCCO)cc2)O[C@@H]1c1ccccc1` (some centres not stated) gave a composite z-score of 2.64.

Consider `COC(=O)Cn1c(C(=O)N2CCCC2)cc2c1C[C@H]1CN(C(=O)c3ccccc3)[C@@](Cc3ccccc3)(C(=O)OC)[C@@H]21`, for which the composite z-score stood at 0.261.

`CCOC(=O)[C@H]1C/C=C/C[C@H](C(=O)OCC)C(=O)O[C@H]2[C@@H](OC)O[C@H](CO)[C@@H](OC(=O)Nc3ccc(Br)cc3)[C@@H]2OC1=O` displayed a composite z-score of 0.396.

`CO[C@@H]1COC(=O)[C@@H]2CCCN2C(=O)CC=C[C@@H](C)[C@H](OC)COC(=O)[C@@H]2CCCN2C(=O)CC=C[C@H]1C` returned a composite z-score of -0.233.

The record behind these values is PubChem BioAssay.
